Screening results deposited in PubChem by several laboratories.
Compounds with a hit are over-represented: about 1.6% of the library has one in this group of screens.
Redox H2O2 prof: compounds producing H2O2 with reducing agent – biochemical, NIH compound library profiling, artefact control for MLSCN library redox annotation, primary screen; DTT-dependent redox cycling H2O2, phenol red/HRP absorbance; 100% = 100 µM peroxide control, 0% = buffer; activation, % at 10 µM; 200,000 compounds, 0.03% hits;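 active means activation of at least 50% relative to the plate's high and low controls in the primary single-dose screen; inactive means activation below 50%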;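 further: compound incubated with DTT at 0.8 mM final as the reducing agent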
Hsp70 activator: Hsp70 transcriptional activators, primary screen, cell-based, HeLa, Hsp70 promoter luciferase, luminescence, 10 µM. 200,000 compounds, 0.04% hits. activation, % at 10 µM. HeLa Hsp70 promoter luciferase reporter; scaled: vehicle 0, proteasome-inhibitor control 100%;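 active means activation above the mean across all tested compounds plus 3 SD, cutoff set per campaign, cut at about 5.5% in these data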;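 further: 100% = MG132 at 30 µM as the positive control and 0% = DMSO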
Wee1 stabilizer: Wee1 degradation inhibitors, primary screen, cell-based, HeLa, Wee1K328M-luciferase, luminescence; Wee1-like protein kinase (Homo sapiens), P30291; HeLa Luc-Wee1K328M stability; 100% = proteasome inhibitor MG132 effect; reporter increase, % at 5 µM; 220,000 compounds, 1.2% hits; AID 1321, 2008;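 active means activation above the mean of all tested compounds plus 3 SD, set per screening run, cut at about 8.8% in these data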;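 further: cells exposed to compound for 20 h before luminescence read; 0% = DMSO alone and 100% = MG132 at 30 µM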
HSV augment: enhancers of HSV replication in host cells, fold increase, host cell viability; HSV replication augmentation in cells; maximum fold increase; 220,000 compounds, 0.005% hits; AID 1956, 2009; in the data active means maximum fold increase above about 1.5; tested in PC3 cells
p97 ATPase inh: inhibitors of human p97 ATPase, primary screen, biochemical; inhibition, % at 8 µM; 220,000 compounds, 0.42% hits; recombinant p97 ATPase, Kinase-Glo ATP luminescence, 3 h; in the data active means inhibition above about 15%;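 further: 0% = DMSO vehicle and 100% = wells lacking enzyme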
Target sequence (P55072 whole entry, looked up): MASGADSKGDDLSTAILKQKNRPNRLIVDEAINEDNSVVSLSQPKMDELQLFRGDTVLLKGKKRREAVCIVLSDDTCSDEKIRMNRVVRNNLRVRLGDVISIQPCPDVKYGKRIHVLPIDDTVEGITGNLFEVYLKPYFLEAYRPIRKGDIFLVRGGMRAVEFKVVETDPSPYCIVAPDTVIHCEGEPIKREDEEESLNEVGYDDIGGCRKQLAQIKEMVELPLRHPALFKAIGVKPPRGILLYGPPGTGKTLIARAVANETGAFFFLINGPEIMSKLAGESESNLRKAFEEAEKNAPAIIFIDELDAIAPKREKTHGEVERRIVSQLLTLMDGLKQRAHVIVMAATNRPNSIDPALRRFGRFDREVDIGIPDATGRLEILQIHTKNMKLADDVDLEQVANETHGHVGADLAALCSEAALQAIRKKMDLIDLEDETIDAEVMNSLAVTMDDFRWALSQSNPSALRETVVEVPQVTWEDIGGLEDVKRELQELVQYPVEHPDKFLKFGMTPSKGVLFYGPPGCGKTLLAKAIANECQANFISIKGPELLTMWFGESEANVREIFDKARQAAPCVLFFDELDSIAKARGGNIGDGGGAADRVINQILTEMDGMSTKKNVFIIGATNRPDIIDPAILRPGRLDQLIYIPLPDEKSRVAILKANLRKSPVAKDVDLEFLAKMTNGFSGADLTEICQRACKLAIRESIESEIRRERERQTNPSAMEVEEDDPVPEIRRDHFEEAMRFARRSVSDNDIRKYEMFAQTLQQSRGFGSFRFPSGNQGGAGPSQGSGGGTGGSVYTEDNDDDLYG
Wee1 degr conf: Wee1 degradation inhibitors, confirmation, cell-based, HeLa, Wee1K328M-luciferase, luminescence, triplicate; shares compounds with Wee1 stabilizer; HeLa Luc-Wee1K328M degradation; vehicle 0%, proteasome-blocked wells 100%; activation, % at 5 µM; 1,100 compounds, 4% hits; in the data active means activation above about 8.9%
Starred values were filed as active, the others as inactive; i = inactive; / = not tested or not shown.

SMILES | Redox H2O2 prof | Hsp70 activator | Wee1 stabilizer | HSV augment | p97 ATPase inh | Wee1 degr conf
C=C(C)c1cccc(C(C)(C)NC(=O)NCc2ccc(OC)c(OC)c2)c1 | -4 | 0 | 1 | i | 3 | /
O=C(c1ncc[nH]1)c1ccco1 | 0 | 0 | -1 | i | 7 | /
CN(C)/C=C/C(=O)C(F)(F)F | -1 | 0 | 0 | i | 3 | /
CCSc1ccc(-c2ccc(C)cc2)nn1 | -1 | 0 | 8 | i | -6 | /
CCCC(=O)Nc1ccc2c(c1)nc(CN1CCCCC1)n2C | 3 | 0 | 16* | i | 3 | 5
Cc1ccc(N=Nc2[nH]c3ccccc3c2O)cc1 | 0 | 1 | 1 | / | 3 | /
O=C(CNC(=O)c1cccc(F)c1)OCC(=O)N1CCCCC1 | 0 | 0 | 15* | i | 9 | 0
CCCCNc1c2c(nc3c(-c4ccccc4)c(C)nn13)CCC2 | 0 | 0 | 13* | i | -7 | 2
Cc1c(Cl)cccc1NC(=O)CCCn1nc([N+](=O)[O-])cc1C | -1 | 0 | 15* | i | 1 | -3
CC1=NOC2(C1)N(C)c1ccccc1C2(C)C (configuration not stated) | 0 | 0 | 4 | i | 1 | /
S=C(NCCCc1ccccc1)Nc1ccc(Cl)cc1 | 0 | 0 | 1 | i | -6 | /
COc1cc(OC)c2c(=O)cc(-c3cccnc3)oc2c1 | / | / | 14* | i | 6 | 2
Nc1ccc(N2CCCCC2)cc1N1CCCCC1 | 1 | 0 | -5 | / | 0 | /
COc1ccc(OC)c(S(=O)(=O)N2CCC(C(=O)Nc3cccc(C)c3)CC2)c1 | 0 | 0 | 11* | i | -3 | 2
O=C(Nc1ccc2c(c1)CCC2)c1ccc(F)cc1 | 1 | 0 | 17* | i | 0 | -2
COc1cc(/C=N/NC(=O)c2cc(-c3cccs3)nc3ccccc23)ccc1O | / | / | 12* | i | 10 | 8
Cc1ccccc1OCCCc1c(C)n[nH]c1C | 1 | 0 | -1 | i | 1 | /
CCN(CC)c1ccc(/C=N/NC(=S)NC)c(O)c1 | 0 | 0 | 14* | i | 5 | 3
Cc1ccc(OCC(=O)N/N=C2/SCC(=O)N2Cc2ccco2)cc1 | 0 | 0 | 12* | i | 1 | 2
O=C(O)CCn1cc(/C=C2\SC(=S)NC2=O)c(-c2ccccc2)n1 | -3 | 0 | 13* | i | 0 | 0
N#Cc1cn(Cc2ccccc2)c(=O)[nH]c1=O | -1 | 0 | 0 | i | -2 | /
CCOC(=O)c1cnn(-c2ccc([N+](=O)[O-])cc2)c1N | / | / | 4 | i | -1 | /
O=C(CC1SC(=O)N(c2ccccc2)C1=O)Nc1ccccc1 (configuration not stated) | 1 | 0 | 4 | i | 2 | /
COC(=O)c1ccccc1NC(=O)C(C)Oc1ccccc1 (configuration not stated) | -3 | 0 | 17* | i | 0 | 2
COCCNC(=O)c1cc(-c2cccc(OC)c2)on1 | 2 | 0 | 5 | i | 6 | /
SMILES | Redox H2O2 prof | Hsp70 activator | Wee1 stabilizer | HSV augment | p97 ATPase inh | Wee1 degr conf
O=C(/C(=C/O)N=Nc1ccccc1)c1cccs1 | 0 | 0 | 11* | / | 4 | 2
CCCCn1c(CCC(=O)O)nc2cc(S(=O)(=O)N(C)C)ccc21 | 0 | 0 | -2 | i | 4 | /
CCC(C)c1ccc(NC(=S)NCc2ccccc2OC)cc1 (configuration not stated) | -1 | 0 | 17* | i | 2 | 2
CCCCOC(=O)CCc1c(C)n[nH]c1C | / | / | 12* | i | 6 | 2
CCCOc1ccc(C(=O)CCN2CCN(C(=O)OCC)CC2)cc1 | 0 | 0 | 17* | i | -2 | 0
CC(C)c1ccc(/C=N/NC(=O)c2cccc(Cl)c2)cc1 | 0 | 0 | 14* | i | -1 | 6
CSCCC(NS(=O)(=O)c1ccc2ccccc2c1)C(=O)OCC(=O)c1ccc(C(C)C)cc1 (configuration not stated) | 0 | 0 | 11* | i | -9 | -3
CCOC(=O)C(C)Sc1nc2c(c(=O)[nH]c(=O)n2C)n1C/C=C(/C)Cl (configuration not stated) | 2 | 0 | 12* | i | -3 | -3
O=C(Nc1ccccn1)c1csc2c1CCCC2 | 0 | 0 | 18* | i | -2 | 5
COc1cccc(-c2cc(C(=O)NC3CCCC3)no2)c1 | 0 | 0 | 15* | i | -4 | 3
O=C(N/N=C1\CC(c2ccccc2)Oc2ccccc21)c1cccnc1 (configuration not stated) | -2 | 0 | 12* | i | 2 | 0
C=CCc1cccc2cc(C(=O)NCCOC)c(=O)oc12 | -2 | 0 | -2 | i | -1 | /
CCOC(=O)c1c(C)nc(C(Cl)(Cl)Cl)nc1N | -2 | 0 | 2 | i | -3 | /
O/C(=C\Sc1nnc(Cc2ccccc2)o1)c1ccc(Br)cc1 | 0 | 0 | -2 | i | 2 | /
O=C1NN(c2ccccc2)C(=O)/C1=C\c1cccc(OC(=O)c2cccs2)c1 | 0 | 0 | 1 | i | 6 | /
COc1ccccc1CC(=O)Nc1ccc(-c2noc(COc3cccc(C)c3C)n2)cc1 | 0 | 0 | 11* | i | -1 | 6
Cc1ccc(NC(=O)NC(=O)CN2C(=O)NC3(CCc4ccccc43)C2=O)c(C)c1 (configuration not stated) | 0 | 0 | 0 | i | -1 | /
Cc1ccc(-n2cccn2)c(CN2CCC(CO)(CCc3ccccc3)CC2)c1 | -3 | 0 | 18* | i | -4 | -1
Cc1csc(NC(=O)c2ccco2)c1C(=O)c1ccccc1 | / | / | 12* | i | 2 | 1
Cc1cc(C)nc(SCC(=O)c2ccc3c(c2)OCCO3)n1 | 0 | 0 | 0 | i | -6 | /
O=C(CCNC(=O)c1ccccc1Cl)Nc1nc2ccccc2s1 | 0 | 0 | 7 | i | 5 | /
NNc1nc(-c2ccccc2)nc2sc3c(c12)CCCC3 | 1 | 0 | 1 | i | -2 | /
COc1ccc(OCCC(=O)N2CCOCC2)cc1 | 0 | 0 | 12* | i | 1 | 1
CCn1cnc2c(oc3ccccc32)c1=O | -1 | 0 | -5 | i | -3 | /
O=C(O)Cc1ccc(OCc2ccc(Cl)nc2)cc1 | 0 | 0 | 2 | i | -1 | /
COc1cc(NC(=O)CCc2nc(-c3cccs3)no2)cc(OC)c1OC | -4 | 0 | -2 | i | -5 | /
CCCC(=O)Nc1ccc2c(c1)nc(CN1CCCC1)n2C | 0 | 0 | 1 | i | 0 | /
